This note sets out measurements from paper PMC7862700, “An all-to-all approach to the identification of sequence-specific readers for epigenetic DNA modifications on cytosine”.

Assay in all cases: DAPPL (digital affinity profiling via proximity ligation, sequencing); 10 mM Tris-HCl pH 7.5, 50 mM NaCl, 1 mM DTT, 4% glycerol, room temperature, 30 min; GST-TFs on glutathione beads, 16-mer random dsDNA library, 0.1% formaldehyde crosslink after washing; high values mean tight binding
The target of assay [1] is T1, FEV (Homo sapiens, UniProt Q99581 1-238).
T1 sequence: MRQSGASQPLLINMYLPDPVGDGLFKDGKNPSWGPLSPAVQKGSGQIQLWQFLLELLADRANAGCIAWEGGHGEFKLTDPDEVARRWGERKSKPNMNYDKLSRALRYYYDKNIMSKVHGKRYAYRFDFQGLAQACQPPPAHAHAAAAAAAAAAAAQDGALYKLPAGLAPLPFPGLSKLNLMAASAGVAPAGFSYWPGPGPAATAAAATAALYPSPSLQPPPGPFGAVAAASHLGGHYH
The following applies: protein: recombinant; tags: N-terminal GST; dsDNA, one strand shown. The method, boiled down: (§1)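 After expression in yeast as GST fusions, human transcription factors were bound to glutathione beads, DNA-barcoded and mixed with a tag-only sample. The pools were incubated with 200 nmole of a 16-mer random double-stranded DNA library in Tris/NaCl/DTT/glycerol buffer (30 min, room temperature), washed and crosslinked with 0.1% formaldehyde. Proximity ligation with BsaI/T4 ligase ran for 1 h at 37 °C, before PCR amplification and sequencing on an Illumina NextSeq500. Binding signal is a hexamer's read frequency for a factor divided by its frequency for the tag-only sample.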

Assay [2] addresses ETV5 (Homo sapiens, UniProt P41161 1-510). The following applies: protein: recombinant; tags: N-terminal GST; dsDNA, one strand shown. In short, it runs like this:
as §1

Assay [3] addresses HSF1 (Homo sapiens, UniProt Q00613 1-529). The following applies: protein: recombinant; tags: N-terminal GST; chain copies: 3; dsDNA, one strand shown. In short, it runs like this:
as §1

In assay [4] the target is T2, SPIC (Homo sapiens, UniProt Q8N5J4 1-248).
T2 sequence: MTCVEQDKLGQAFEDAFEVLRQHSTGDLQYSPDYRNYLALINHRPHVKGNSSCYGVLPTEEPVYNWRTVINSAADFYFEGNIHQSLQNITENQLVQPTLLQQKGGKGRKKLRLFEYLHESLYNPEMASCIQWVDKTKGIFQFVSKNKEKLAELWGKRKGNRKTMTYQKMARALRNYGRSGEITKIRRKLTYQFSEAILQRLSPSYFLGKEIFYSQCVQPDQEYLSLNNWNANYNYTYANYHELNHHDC
The following applies: protein: recombinant; tags: N-terminal GST; dsDNA, one strand shown. In short, it runs like this: as §1

The target in assay [5] is ELF4 (Homo sapiens, UniProt Q99607 1-663). The following applies: protein: recombinant; tags: N-terminal GST; dsDNA, one strand shown. The method, boiled down:
as §1

The target in assay [6] is T3, ELK4 (Homo sapiens, UniProt P28324-2 1-405).
T3 sequence: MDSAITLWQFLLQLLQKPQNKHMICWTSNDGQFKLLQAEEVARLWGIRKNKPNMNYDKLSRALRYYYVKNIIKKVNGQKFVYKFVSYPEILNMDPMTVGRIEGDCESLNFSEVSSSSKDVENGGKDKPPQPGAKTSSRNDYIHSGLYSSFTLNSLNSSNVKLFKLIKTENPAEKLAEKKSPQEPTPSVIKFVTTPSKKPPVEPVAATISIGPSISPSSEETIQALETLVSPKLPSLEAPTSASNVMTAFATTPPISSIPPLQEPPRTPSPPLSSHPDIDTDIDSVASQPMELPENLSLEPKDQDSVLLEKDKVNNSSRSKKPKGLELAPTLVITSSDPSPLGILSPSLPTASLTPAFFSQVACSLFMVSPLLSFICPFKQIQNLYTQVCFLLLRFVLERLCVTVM
The following applies: protein: recombinant; tags: N-terminal GST; dsDNA, one strand shown. In short, it runs like this:
as §1

Assay [7] concerns the target T4, ETV2 (Homo sapiens, UniProt O00321 1-342).
T4 sequence: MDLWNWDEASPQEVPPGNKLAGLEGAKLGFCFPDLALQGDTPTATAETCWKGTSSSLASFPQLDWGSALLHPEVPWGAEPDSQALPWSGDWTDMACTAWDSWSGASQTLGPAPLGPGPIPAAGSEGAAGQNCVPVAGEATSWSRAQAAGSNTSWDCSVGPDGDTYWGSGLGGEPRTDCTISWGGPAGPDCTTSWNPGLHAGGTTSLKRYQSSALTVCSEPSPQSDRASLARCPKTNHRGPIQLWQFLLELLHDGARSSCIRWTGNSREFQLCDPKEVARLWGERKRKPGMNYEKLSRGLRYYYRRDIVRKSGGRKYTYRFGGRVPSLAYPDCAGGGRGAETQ
The following applies: protein: recombinant; tags: N-terminal GST; dsDNA, one strand shown. In short, it runs like this:
as §1

Assay [8] concerns the target T5, ELF3 (Homo sapiens, UniProt P78545 1-371).
T5 sequence: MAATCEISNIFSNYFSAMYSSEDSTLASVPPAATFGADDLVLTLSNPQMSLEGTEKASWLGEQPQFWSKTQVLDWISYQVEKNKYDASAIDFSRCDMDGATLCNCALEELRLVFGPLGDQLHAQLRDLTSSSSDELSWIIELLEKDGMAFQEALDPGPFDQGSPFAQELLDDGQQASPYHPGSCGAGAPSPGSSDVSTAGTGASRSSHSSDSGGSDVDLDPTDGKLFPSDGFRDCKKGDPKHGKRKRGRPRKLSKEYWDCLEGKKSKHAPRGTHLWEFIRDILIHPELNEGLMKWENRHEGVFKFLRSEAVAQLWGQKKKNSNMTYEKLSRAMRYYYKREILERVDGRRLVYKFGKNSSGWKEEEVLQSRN
The following applies: protein: recombinant; tags: N-terminal GST; dsDNA, one strand shown. In short, it runs like this:
as §1

Assay [9] deals with CRX (Homo sapiens, UniProt O43186 1-299). The following applies: protein: recombinant; tags: N-terminal GST; dsDNA, one strand shown. The method, boiled down: as §1
In assay [10] the target is ETV1 (Homo sapiens, UniProt P50549 1-477). The following applies: protein: recombinant; tags: N-terminal GST; dsDNA, one strand shown. The method, boiled down: as §1
Sequence of ETV1 (P50549 whole entry): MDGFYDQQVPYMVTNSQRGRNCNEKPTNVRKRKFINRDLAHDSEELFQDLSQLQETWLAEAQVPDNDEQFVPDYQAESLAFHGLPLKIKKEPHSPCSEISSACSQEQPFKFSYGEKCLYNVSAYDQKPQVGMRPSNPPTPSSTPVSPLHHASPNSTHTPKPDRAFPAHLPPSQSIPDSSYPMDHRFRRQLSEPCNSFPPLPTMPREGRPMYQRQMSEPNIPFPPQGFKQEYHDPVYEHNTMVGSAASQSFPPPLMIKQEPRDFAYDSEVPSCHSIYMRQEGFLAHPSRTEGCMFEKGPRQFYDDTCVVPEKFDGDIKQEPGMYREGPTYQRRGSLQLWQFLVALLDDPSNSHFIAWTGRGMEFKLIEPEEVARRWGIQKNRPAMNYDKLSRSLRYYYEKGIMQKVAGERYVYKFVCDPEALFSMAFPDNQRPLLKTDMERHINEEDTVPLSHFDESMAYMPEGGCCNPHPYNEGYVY

Sequence of ETV5 (P41161 whole entry): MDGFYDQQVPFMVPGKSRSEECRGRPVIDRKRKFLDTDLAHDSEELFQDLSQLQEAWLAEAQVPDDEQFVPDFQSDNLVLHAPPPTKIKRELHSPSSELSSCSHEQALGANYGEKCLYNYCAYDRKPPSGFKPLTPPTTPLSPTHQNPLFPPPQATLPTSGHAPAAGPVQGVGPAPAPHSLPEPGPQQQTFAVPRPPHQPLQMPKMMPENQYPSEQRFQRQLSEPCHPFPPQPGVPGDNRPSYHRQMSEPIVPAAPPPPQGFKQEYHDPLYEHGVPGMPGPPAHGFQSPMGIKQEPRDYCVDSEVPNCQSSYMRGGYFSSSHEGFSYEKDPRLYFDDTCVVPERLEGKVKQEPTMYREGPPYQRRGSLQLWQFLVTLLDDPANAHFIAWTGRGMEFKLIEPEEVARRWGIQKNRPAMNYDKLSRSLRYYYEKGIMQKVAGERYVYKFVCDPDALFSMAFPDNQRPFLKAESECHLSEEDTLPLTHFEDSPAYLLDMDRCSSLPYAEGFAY
Sequence of CRX (O43186 whole entry): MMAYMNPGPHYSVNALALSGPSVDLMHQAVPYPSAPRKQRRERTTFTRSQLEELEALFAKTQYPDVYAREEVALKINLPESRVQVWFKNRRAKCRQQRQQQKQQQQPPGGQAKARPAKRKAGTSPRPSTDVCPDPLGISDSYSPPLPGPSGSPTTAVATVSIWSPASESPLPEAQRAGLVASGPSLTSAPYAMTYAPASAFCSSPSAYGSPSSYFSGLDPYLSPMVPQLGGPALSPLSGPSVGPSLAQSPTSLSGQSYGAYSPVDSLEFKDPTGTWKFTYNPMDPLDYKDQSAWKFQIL
Sequence of ELF4 (Q99607 whole entry): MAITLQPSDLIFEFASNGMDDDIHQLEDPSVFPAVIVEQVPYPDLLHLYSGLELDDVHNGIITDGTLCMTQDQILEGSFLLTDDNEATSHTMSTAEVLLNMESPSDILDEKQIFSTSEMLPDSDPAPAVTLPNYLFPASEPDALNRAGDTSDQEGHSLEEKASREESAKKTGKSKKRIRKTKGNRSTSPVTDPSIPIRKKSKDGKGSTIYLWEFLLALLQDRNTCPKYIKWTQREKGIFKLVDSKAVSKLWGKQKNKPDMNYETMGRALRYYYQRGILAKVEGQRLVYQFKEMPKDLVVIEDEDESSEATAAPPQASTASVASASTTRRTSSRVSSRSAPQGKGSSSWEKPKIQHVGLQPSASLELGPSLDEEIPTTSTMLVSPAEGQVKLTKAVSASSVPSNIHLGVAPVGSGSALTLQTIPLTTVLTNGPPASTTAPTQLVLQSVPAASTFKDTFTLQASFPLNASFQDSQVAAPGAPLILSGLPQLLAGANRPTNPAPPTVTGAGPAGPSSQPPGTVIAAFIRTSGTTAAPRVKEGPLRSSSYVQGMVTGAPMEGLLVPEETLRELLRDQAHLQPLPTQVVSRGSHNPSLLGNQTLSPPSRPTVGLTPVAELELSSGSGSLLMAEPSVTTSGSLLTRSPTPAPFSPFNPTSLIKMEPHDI
Sequence of HSF1 (Q00613 whole entry): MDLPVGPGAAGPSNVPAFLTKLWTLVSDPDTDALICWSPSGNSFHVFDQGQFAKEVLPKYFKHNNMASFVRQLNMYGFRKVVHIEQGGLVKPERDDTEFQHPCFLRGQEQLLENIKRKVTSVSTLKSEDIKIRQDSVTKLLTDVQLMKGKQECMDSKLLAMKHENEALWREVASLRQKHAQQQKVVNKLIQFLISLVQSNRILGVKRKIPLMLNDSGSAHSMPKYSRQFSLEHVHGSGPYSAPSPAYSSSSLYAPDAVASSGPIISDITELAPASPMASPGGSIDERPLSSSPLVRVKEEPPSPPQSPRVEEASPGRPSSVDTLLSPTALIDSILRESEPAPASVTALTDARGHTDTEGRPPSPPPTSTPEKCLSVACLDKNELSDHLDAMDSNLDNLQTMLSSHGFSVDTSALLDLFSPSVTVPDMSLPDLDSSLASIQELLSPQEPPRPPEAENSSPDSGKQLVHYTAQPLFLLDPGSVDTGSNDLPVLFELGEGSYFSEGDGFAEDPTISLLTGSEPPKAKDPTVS

As to ATTGGG, the binding signal in [1] was 1.13 fold enrichment (6-mer frequency, TF over GST control); in [2], 1.26 fold enrichment (6-mer frequency, TF over GST control); in [3], 1.06 fold enrichment (6-mer frequency, TF over GST control); in assay [4] it was 1.26 fold enrichment (6-mer frequency, TF over GST control); in [5], 1.19 fold enrichment (6-mer frequency, TF over GST control); in [6] it was 1.18 fold enrichment (6-mer frequency, TF over GST control). In addition, the binding signal in [7] was 1.13 fold enrichment (6-mer frequency, TF over GST control); in [8], 1.22 fold enrichment (6-mer frequency, TF over GST control); in assay [9] it was 1.22 fold enrichment (6-mer frequency, TF over GST control); in [10], 1.2 fold enrichment (6-mer frequency, TF over GST control).
